# Laboratory results taken from PubChem BioAssay.
# “And” between values parts separate entries of the source, which are not always exact repeats. Equal values may be shown once. The source holds several records for some structures; these can differ, active in one and inactive in another. The source made the active and inactive calls.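 Rule for the calls, unless noted: active = inhibition at or above 50% relative to wild type and mutant plate controls; inactive = inhibition below 50%.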
# Assays:
# [1] = inhibitors of TNFa-induced NFkB p65 translocation, primary screen, imaging, HUVEC, MLSMR starter and 10KST1 sets (AID 438;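 active = inhibition above 20% together with a positive visual image hit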;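 note: compound added about 3h40 before a 20 min TNFalpha stimulation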;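 for inhibition: signal is the nuclear over cytoplasmic p65 intensity ratio per well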); conditions: HUVEC TNFa-induced p65 nuclear translocation; cell count: measured here: nuclei count (cytotoxicity indicator), at 2.08 µM; inhibition: at 2 µM, stronger effect = higher value, 0% TNFa-plus-vehicle, 100% no-TNFa wells
# [2] = reduction of polyQ htt aggregates in cells – imaging, exon1htt(103Q)mCFP cells, high-content imaging, primary screen (AID 483;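 active = visual image review flags a hit and inhibition of aggregation exceeds 20%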;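 note: compound exposure lasted 3 days before fixation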;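 for nuclei count: percent of the per-plate median nuclei count of sample wells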); conditions: exon1htt(103Q)mCFP cell line, aggregate imaging, at 2 µM; inhibition of aggregation: stronger effect = higher value; nuclei count: measured here: cell count, toxicity
# [3] = endothelial E-selectin expression blockers – imaging, HUVEC, immunofluorescence, MLSMR starter and 10KST1 sets, primary screen (AID 487;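 active = visually confirmed hit in the image check and inhibition above 20%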;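 for inhibition: signal is fraction of cell area covered by stained E-selectin grains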;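 for nuclei count: 100% = median nuclei count of all wells on the same plate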); conditions: HUVEC TNFalpha-induced E-selectin immunofluorescence imaging, at 2 µM; inhibition: stronger effect = higher value; nuclei count: measured here: cell number, toxicity
# [4] = Primary imaging screen for DUSP6 inhibitors that restore phospho-Erk in transfected HeLa cells, chemical complementation (AID 609;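 active = compounds giving at least 50% inhibition in the cell-based MKP-3 phosphatase rescue imaging test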;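 for inhibition: phospho-Erk level distribution per well compared with pooled transfected vehicle control wells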); conditions: HeLa MKP-3 transfected, phospho-Erk imaging KS statistic, at 10 µM, cells stimulated with TPA for 15 min
# [5] = target: Dual specificity protein phosphatase 6 (Homo sapiens) (UniProt Q16828); assay: as above; conditions: HeLa MKP-3 transfected, phospho-Erk imaging KS statistic; at 10 µM; stronger effect = higher value; cells stimulated with TPA for 15 min
# Chain of Dual specificity protein phosphatase 6 (Homo sapiens) (Q16828 whole entry, looked up): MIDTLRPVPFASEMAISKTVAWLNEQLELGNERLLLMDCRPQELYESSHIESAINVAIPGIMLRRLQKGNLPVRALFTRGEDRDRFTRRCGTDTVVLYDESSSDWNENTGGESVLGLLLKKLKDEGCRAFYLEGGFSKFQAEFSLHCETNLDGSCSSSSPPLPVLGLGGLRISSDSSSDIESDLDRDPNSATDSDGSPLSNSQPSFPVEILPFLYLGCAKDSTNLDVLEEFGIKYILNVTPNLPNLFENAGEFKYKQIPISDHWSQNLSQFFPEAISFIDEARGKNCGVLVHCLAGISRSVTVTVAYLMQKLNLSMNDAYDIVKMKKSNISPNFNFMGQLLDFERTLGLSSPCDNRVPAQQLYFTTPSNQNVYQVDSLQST
# [6] = target: Voltage-gated potassium channel subunit beta-2 (Rattus norvegicus) (UniProt P62483); assay: inhibitors of rat Kvbeta2 reductase activity – biochemical, NADPH fluorescence, primary screen (AID 622;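 active = fluorescence slope higher than the sample average by over 3 SD, cut at about -0.22 in these data, passing the limit was not always enough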;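 note: slope of raw intensity against log time taken from 70 to 1610 s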); conditions: recombinant KvBeta, 4-cyanobenzaldehyde reduction, at 10 µM, stronger effect = higher value
# Chain of Voltage-gated potassium channel subunit beta-2 (Rattus norvegicus) (P62483 whole entry, looked up): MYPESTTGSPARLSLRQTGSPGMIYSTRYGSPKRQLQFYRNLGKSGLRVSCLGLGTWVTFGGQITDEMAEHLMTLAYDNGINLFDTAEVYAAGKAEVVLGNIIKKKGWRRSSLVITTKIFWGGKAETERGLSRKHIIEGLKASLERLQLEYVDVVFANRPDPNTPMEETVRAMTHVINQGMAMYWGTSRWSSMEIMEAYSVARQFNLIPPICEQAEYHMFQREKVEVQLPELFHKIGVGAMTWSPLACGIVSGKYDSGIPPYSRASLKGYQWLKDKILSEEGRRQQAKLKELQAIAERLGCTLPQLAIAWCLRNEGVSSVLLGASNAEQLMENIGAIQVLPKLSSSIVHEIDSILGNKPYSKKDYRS
# [7] = target: Voltage-gated potassium channel subunit beta-2 (Rattus norvegicus) (UniProt P62483); assay: enhancers of rat Kvbeta2 NADPH turnover – biochemical, NADPH fluorescence, primary screen (AID 623;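 active = NADPH fluorescence slope more negative than the mean of all samples by about 3 SD, 99.7% confidence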;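 note: fluorescence intensity change per second fitted from 20 to 320 s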); conditions: Recombinant KvBeta, NADPH fluorescence decrease slope, 10 min; at 10 µM; stronger effect = lower value
# [8] = target: Alpha-2C adrenergic receptor (Homo sapiens) (UniProt P18825); assay: compounds altering alpha2C-coupled GIRK flux – cell-based, HEK293 alpha2C/GIRK1/2, thallium flux, primary screen (AID 624;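 active = fluorescence slope after compound addition differing from the mean of all screened samples at 99.7% confidence, in either direction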;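 note: slope of fluorescence ratio to pre-addition baseline per second over 15 to 24 s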); conditions: thallium flux BTC fluorescence, at 10 µM, actives lie on both sides
# Chain of Alpha-2C adrenergic receptor (Homo sapiens) (P18825 whole entry, looked up): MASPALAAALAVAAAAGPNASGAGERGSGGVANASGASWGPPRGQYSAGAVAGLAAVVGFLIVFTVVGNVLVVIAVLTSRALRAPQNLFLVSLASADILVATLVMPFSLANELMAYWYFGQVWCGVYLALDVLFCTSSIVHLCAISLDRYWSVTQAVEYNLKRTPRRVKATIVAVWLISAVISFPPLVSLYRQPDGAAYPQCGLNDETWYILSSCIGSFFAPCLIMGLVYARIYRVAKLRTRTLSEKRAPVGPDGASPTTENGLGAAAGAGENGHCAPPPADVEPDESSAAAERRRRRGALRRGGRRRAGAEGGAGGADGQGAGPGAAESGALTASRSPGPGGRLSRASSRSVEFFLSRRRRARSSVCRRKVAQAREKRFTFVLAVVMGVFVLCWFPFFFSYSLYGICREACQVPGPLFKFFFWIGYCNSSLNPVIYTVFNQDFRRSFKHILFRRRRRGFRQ
# [9] = inhibitors of larval lipid processing in zebrafish, primary screen, whole organism, PED6 fluorescence, gall bladder and intestine (AID 686;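 active = a full or partial loss of lipid-probe fluorescence in the fish gall bladder, intestine or both, judged by eye; inactive = no fluorescence loss, or compound toxic to the fish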;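 note: larvae 5 to 7 days old with five fish per well; signal comes from phospholipase A2 cleavage of quenched PED6 carried via bile; overnight exposure to compound and PED6 before scoring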); conditions: Zebrafish larvae PED6 lipid processing, fluorescence scoring; screened at 20 µM (by protocol)
# [10] = loss of swimming-algae plug formation – whole organism, Chlamydomonas reinhardtii, WT vs cilia-less mutant, absorbance, 96-well, primary screen (AID 463189); conditions: Chlamydomonas reinhardtii gravitaxis, OD600 absorbance, 2 days; at 10 µM; stronger effect = higher value;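 note: 0% = wild type cc124 cells in DMSO and 100% = ciliumless bld1 mutant cells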
# [11] = blockers of RIG-like receptor reporter activation – cell-based, Sendai virus stimulus, luciferase, 10K MLSCN set, TLR/RLR signaling modifier project, primary screen (AID 602276;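 active = inhibition at or above 50% at 10 µM; inactive = inhibition below 50%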;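 note: firefly luciferase from ISG56 promoter only with Renilla not read in this screen; 0% = Sendai virus plus DMSO and 100% = medium plus DMSO without virus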); conditions: HEK293 RL24 IRF3 luciferase reporter, at 10 µM, stronger effect = higher value
# [12] = TLR3 IRF3 reporter activation blockers – cell-based, poly I:C stimulus, luciferase, 10K MLSCN set, primary screen (AID 602277;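 active = inhibition of the reporter signal at or above 50%; inactive = inhibition below 50%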); conditions: HEK293-TLR3 RL24 IRF3 luciferase reporter, at 10 µM, stronger effect = higher value
# [13] = measured here: cell density z-score
# [14] = measured here: nuclear c-Myc green intensity z-score
# [15] = measured here: nuclear pErk red intensity z-score, stronger effect = higher value
Compound,cell count [1],inhibition [1],inhibition of aggregation [2],nuclei count [2] [%],inhibition [3],nuclei count [3],"z-score [4, 13]","z-score [4, 14]","z-score [4, 15]",inhibition [5],fluorescence slope [6],NADPH fluorescence slope [7],slope [8],outcome [9],inhibition [10],inhibition [11],inhibition [12]
CN(C)CCCN1c2ccccc2CCc2ccc(Cl)cc21,621,-7.8% (inactive),-25.6% (inactive),113,-129% (inactive),124%,-0.576,1.08,1.97,7.39% (inactive),-0.41 (inactive),3.7e-05 (inactive),0.00326 (inactive),active; weak signal in gallbladder and intestine,16.7% (inactive) and 70.6% (active),14.9% (inactive),13.5% (inactive)
CCCCC1C(=O)N(c2ccccc2)N(c2ccccc2)C1=O,638,4.6% (inactive),-5.9% (inactive),96.9,-26.6% (inactive),109%,1.68,-0.325,-0.291,8% (inactive),-0.483 (inactive),-4.2e-05 (inactive),0.00446 (inactive),inactive,5.13% (inactive) and -8.61% (inactive),19.9% (inactive),41.2% (inactive)
CN1C(C(=O)Nc2ccccn2)=C(O)c2ccccc2S1(=O)=O,593 and 424,-2.6% (inactive) and -16.7% (inactive),-13.6% (inactive),111,-30.1% (inactive) and -244% (inactive),112% and 218%,0.668 and -0.761,0.887 and -0.948,-0.364 and 0.452,11.3% (inactive) and 2.71% (inactive),-0.457 (inactive) and -0.395 (inactive),1.6e-05 (inactive) and -1.1e-05 (inactive),0.00561 (inactive) and 0.00377 (inactive),inactive,7.21% (inactive) and 26% (inactive) and -1.23% (inactive),-0.169% (inactive),-2.96% (inactive)
CCOC(=O)C1=C[C@]2(CC)CCCN3CCc4c(n1c1ccccc41)[C@@H]32,689,-1.6% (inactive),15.2% (inactive),106,-59.3% (inactive),130%,-0.259,0.193,-0.265,3.45% (inactive),-0.443 (inactive),-4.6e-05 (inactive),0.013 (active),inactive,5.61% (inactive) and -6.65% (inactive),5.01% (inactive),18.6% (inactive)
O=C(O)CCCc1ccccc1,647,0.8% (inactive),-15.5% (inactive),106,-27.5% (inactive),112%,0.592,-1.18,-0.707,8% (inactive),-0.549 (inactive),-3.8e-05 (inactive),0.0053 (inactive),inactive,-5.1% (inactive),-1.93% (inactive),7.07% (inactive)
O=C(O)CCN(CCC(=O)O)c1nnc(SCc2ccccc2)s1,428,4% (inactive),-9.5% (inactive),108,-187% (inactive),136%,0.906,-0.398,-0.408,-3.98% (inactive),-0.393 (inactive),-6e-05 (inactive),0.0059 (inactive),inactive,-1.99% (inactive),18.7% (inactive),25.8% (inactive)
CNCCC=C1c2ccccc2CCc2ccccc21,525,0.8% (inactive),8% (inactive),77,-20.7% (inactive),117%,-0.881,-0.123,2.59,-10.4% (inactive),-0.521 (inactive),-4.9e-05 (inactive),0.00426 (inactive),inactive,34% (inactive) and 30.7% (inactive),29.4% (inactive),43.5% (inactive)
CCOC(=O)c1c(C)n(C)c2ccc(O)c(S(=O)(=O)c3ccccc3)c12,278,-3.6% (inactive),-0.2% (inactive),103,-19.6% (inactive),109%,-0.746,0.777,1.13,-8.76% (inactive),-0.458 (inactive),-0.000154 (inactive),0.00656 (inactive),inactive,-15.5% (inactive),21.8% (inactive),27% (inactive)
COc1cccc(Cn2c(OCC3CCCO3)nc3c2c(=O)n(C)c(=O)n3C)c1 (configuration not stated),411,-13.3% (inactive),1.3% (inactive),104,-83.9% (inactive),153%,-0.111,0.171,0.516,-7.28% (inactive),-0.377 (inactive),-2.5e-05 (inactive),0.00528 (inactive),inactive,0.777% (inactive),17.3% (inactive),17.8% (inactive)
CN1CCN(CC(=O)N2c3ccccc3C(=O)Nc3cccnc32)CC1,529,5.4% (inactive),-20% (inactive),110,-81.3% (inactive),123%,2.59,-0.126,-1.97,25.7% (inactive),-0.476 (inactive),-3.8e-05 (inactive),0.00501 (inactive),inactive,1.89% (inactive) and 39.4% (inactive),18.8% (inactive),34.2% (inactive)
Cn1cnc2c1c(=O)[nH]c(=O)n2C,544,-10.8% (inactive),-16.4% (inactive),97,-30.6% (inactive),124%,-0.137,-0.093,1.06,-6.41% (inactive),-0.513 (inactive),1.2e-05 (inactive),0.00542 (inactive),inactive,8.14% (inactive) and 20.9% (inactive),13.1% (inactive),16.1% (inactive)
O=C1CC(c2ccccc2)NC(=O)N1 (configuration not stated),692,-11.2% (inactive),15.5% (inactive),100,23% (inactive),127%,-1.04,-0.999,0.572,9.39% (inactive),-0.454 (inactive),-0.000279 (inactive),0.0044 (inactive),inactive,-8.12% (inactive),11% (inactive),23.5% (inactive)
COc1ccc(C2CNC(=O)C2)cc1OC1CCCC1 (configuration not stated),595,-1.7% (inactive),-10.3% (inactive),97.8,-59.8% (inactive),124%,-1.08,-0.0715,0.178,3.45% (inactive),-0.507 (inactive),-0.000115 (inactive),0.00579 (inactive),inactive,0.165% (inactive) and 12.7% (inactive),15.5% (inactive),0.301% (inactive)
O/N=C/c1ccc(OCC(O)COc2ccc(/C=N/O)cc2)cc1,678,3.9% (inactive),8.1% (inactive),104,-37.7% (inactive),114%,0.736,-0.218,-0.78,-8.59% (inactive),-0.33 (inactive),-1e-05 (inactive),0.00891 (inactive),inactive,13.7% (inactive),-3.4% (inactive),-9.91% (inactive)
NS(=O)(=O)c1cc2c(cc1Cl)NC(CSCc1ccccc1)=NS2(=O)=O,643,-8.9% (inactive),13.9% (inactive),103,-78.7% (inactive),116%,-0.00243,-0.584,-0.561,9.37% (inactive),-0.459 (inactive),-7.8e-05 (inactive),0.00625 (inactive),inactive,2.85% (inactive),10.8% (inactive),33.9% (inactive)
Cn1c(-n2c(-c3ccco3)nc3ccccc3c2=O)nc2ccccc21,589,-10.5% (inactive),32% (inactive),109,-8.3% (inactive),126%,0.944,0.431,-0.392,8.31% (inactive),-0.351 (inactive),-6.3e-06 (inactive),0.00557 (inactive),inactive,9.97% (inactive),20.8% (inactive),6.14% (inactive)
CCCCC(=O)Nc1c(O)c2ccccc2[nH]c1=O,450,1.5% (inactive),-22.7% (inactive),104,-155% (inactive),137%,-1.21,0.174,1.14,-8.95% (inactive),-0.491 (inactive),-0.000197 (inactive),0.00511 (inactive),inactive,-4.89% (inactive),2.04% (inactive),1.03% (inactive)
CCCCCC(=O)O[C@]1(C(C)=O)CC[C@H]2[C@@H]3CCC4=CC(=O)CC[C@]4(C)[C@H]3CC[C@@]21C,601,-6.9% (inactive),2.3% (inactive),104,-58.2% (inactive),122%,-1.27,-0.399,1.24,13.3% (inactive),-0.444 (inactive),-6.6e-05 (inactive),0.00545 (inactive),inactive,3.11% (inactive),0.124% (inactive),48% (inactive)
CCOc1ccc(CSC(CC(=O)O)C(=O)O)cc1 (configuration not stated),670,-12.9% (inactive),18.1% (inactive),98.8,-17.6% (inactive),137%,-0.325,-0.101,1.94,-6.86% (inactive),-0.356 (inactive),-2.7e-05 (inactive),0.00455 (inactive),inactive,2.66% (inactive),13.1% (inactive),29.3% (inactive)
CCOC(=O)CC(=O)CSc1[nH]c(=O)cc(C)c1C#N,653,-6% (inactive),5.4% (inactive),96.3,28.4% (inactive),132%,-1.3,0.221,-0.165,11% (inactive),-0.403 (inactive),-6.7e-05 (inactive),0.0053 (inactive),inactive,6.76% (inactive),3.57% (inactive),10% (inactive)
CC1(C)Cc2c(C#N)c(SCCC#N)nc(N3CCOCC3)c2CS1,632,-13% (inactive),-5.8% (inactive),106,-104% (inactive),132%,0.7,-1.52,-1.34,28.6% (inactive),-0.343 (inactive),-8.5e-06 (inactive),0.0053 (inactive),inactive,-1.16% (inactive),15.2% (inactive),18.7% (inactive)
